Data: PubChem BioAssay (NCI)
The panel holds about 83,000 compounds, 20% with a hit somewhere; the sample as a whole holds those more often.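 A percent growth of 40 corresponds to 60% growth inhibition; 0 means no net growth; -100 means all cells died. Active threshold: below 10.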 Active and inactive are the calls of the source.

What follows are compounds tested on MDA-MB-468 breast (assay: NCI-60 one-dose screen, 48 h (100 = growth as untreated, 0 = no growth, -100 = all killed)). Conditions: 10 µM unless noted.

| Structure (SMILES) | growth |
| --- | --- |
| CCOC(=O)Nc1ccc2c(c1)C(=O)N(CCOC)c1ccccc1O2 | 20.2% (inactive) |
| Cc1cc(C)c(S(=O)(=O)/N=c2/n(-c3ccccc3)nc3n2CCN3C2=NCCN2)c(C)c1 | 30% (inactive) |
| Cc1ccc(S(=O)(=O)NCCCNc2cc(-c3cn(C(C)(C)C)nc3-c3cccc(O)c3)ccn2)cc1 | 35.5% (inactive) |
| COC12C=C/C(=C(/C(=O)OCc3ccccn3)C(=O)CCCCCCCCC3(OC)C=C/C(=C(/C(=O)OCc4ccccn4)C(=O)CCCCCCCC1)O3)O2 | -32.5% (active) |
| NC(=O)CN1CCN(c2ccccc2Cl)CC1 | 108% (inactive) |
| C=C(C)[C@@H]1CC[C@]2(C(=O)N3CCN(CC)CC3)CC[C@]3(C)[C@H](CC[C@@H]4[C@@](C)(CCC(=O)N5CCN(CC)CC5)[C@H](C(=C)C)CC[C@]43C)[C@@H]12 | 43.4% (inactive) |
| CC(C)c1ccc(Cc2cnc(NC(=O)c3cc(Br)cs3)s2)cc1 | -4.52% (active) |
| Cc1cc(Br)nnc1Br | 101% (inactive) |
| OCC1OC(O)C(O)C(O)C1O (stereo unspecified) | 121% (inactive) |
| COc1cc(OC)cc(N2CCN(C(=O)Nc3nc4cc(F)ccc4nc3OC)CC2)c1 | -5.78% (active) |
| Clc1cccc(Nc2ncnc3ccc(-c4cncc(-n5cnnn5)c4)cc23)c1 | -31.6% (active) |
| Fc1ccc(-c2nc(C(Cl)Cl)nc3cc(-c4ccccc4)nn23)cc1 | -52.7% (active) |
| C1CN(CC2CCC(CN3CCOCC3)O2)CCO1 (stereo unspecified) | 102% (inactive) |
| COc1ccc(CNc2ccc3nc(CCC4CCCCC4)[nH]c3c2)cc1 | 39.1% (inactive) |
| CCOC(=O)c1ccc2c(c1)c1c(C)c3ccncc3c(C)c1n2C | 5.19% (active) |
| N#Cc1nn(-c2ccccn2)c(N)c1C#N | 116% (inactive) |
| C=C1CC2(OC1=O)C(=O)Nc1ccccc12 (stereo unspecified) | -11.5% (active) |
| Cc1ccc(-c2nc3c(c(-c4ccccc4)nn3-c3ccccc3)c(-c3ccc(O)cc3)c2C#N)cc1 | 52.7% (inactive) |

| Structure (SMILES) | growth |
| --- | --- |
| COC(=O)C1=NNC(=S)N(c2cc(C)[nH]n2)C(=O)C1 | 108% (inactive) |
| COc1ccc(C2=NN(/C=C3\SC(=O)NC3=Nc3ccc(F)cc3)C(c3ccc(F)cc3)C2)cc1 (stereo unspecified) | 101% (inactive) |
| O=C1CCc2ccccc2N1 | 98.8% (inactive) |
| COc1cc2oc(-c3cccc(C(=O)Nc4ccc(C)cc4)c3)cc(=O)c2c(OC)c1OC | 54.5% (inactive) |
| COc1cccc(C2CC(=O)Nc3cc4c(cc32)OCO4)c1OC (stereo unspecified) | 73.2% (inactive) |
| O=C(Nc1ccc2c(ccn2Cc2ccccn2)c1)c1cnccn1 | 103% (inactive) |
| O=[N+]([O-])c1ccc(N=Nc2c(O)c(N=Nc3cc([N+](=O)[O-])cc([N+](=O)[O-])c3O)cc(N=Nc3cc(S(=O)(=O)O)cc4cc(S(=O)(=O)O)cc(O)c34)c2O)cc1 | 100% (inactive) |
| Cn1ccc(Cc2cnc(N)s2)n1 | 103% (inactive) |
| CCOC(=O)C(=Cc1c(-c2ccccc2)[nH]c2ccccc12)C(=O)OCC | 12.8% (inactive) |
| C=C1C(=O)O[C@H]2[C@H]1CC/C(COC(=O)NCc1ccc(Cn3c(=O)sn(CCCl)c3=O)cc1)=C\CC[C@@]1(C)O[C@@H]21 | 5.52% (active) |
| O=C(N=Nc1c(O)[nH]c2ccccc12)c1oc2ccccc2c1CN1CCN(c2ccccc2)CC1 | -46% (active) |
| CC(=O)Oc1ccc(C23c4ccccc4C2(OC(C)=O)c2cc(OC(C)=O)ccc23)cc1 (stereo unspecified) | 14.8% (inactive) |
| ClC(Cl)c1nc(-c2ccccc2)n2nc(-c3ccccc3)cc2n1 | -52.3% (active) |
| CC(=O)O[C@H]1CC[C@]2(C)[C@H]3CC[C@@H]4[C@H]5[C@H](C(C)C)CC[C@]5(C(=O)OCC(CO)(CO)N=C(N)N)CC[C@@]4(C)[C@]3(C)CC[C@H]2C1(C)C | -25.5% (active) |
| Cc1ccc(NS(=O)(=O)c2ccc3c(c2)C2OCCC2C(c2ccc(C(=O)C(C)C)cc2)N3)cc1C (stereo unspecified) | -4.81% (active) |
| COc1ccc(Cn2nc(-c3ccccc3)c3c2CCc2cnoc2-3)cc1 | 43.1% (inactive) |
| COC(=O)/C(CCC=C(C)C)=C1\[C@@H](OC(C)=O)C[C@@]2(C)[C@H]1CC(=O)[C@H]1[C@@]3(C)CCC(N4CCCC4)[C@@H](C)[C@@H]3CC[C@@]12C (stereo partly specified) | 99.7% (inactive) |
| Cc1ccc2nc(SCC(=O)Nc3ccc(-c4nc5ccccc5s4)c(Cl)c3)[nH]c2c1 | 101% (inactive) |
